The source of these data is PubChem BioAssay.

Inconclusive results are not listed. Active and inactive are the calls of the source.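 The calls were made as follows, unless noted: active = cell viability at or below a set limit in both duplicate runs, the limit being the all-compound median minus 4 SD (cut at about 23% in these data, passing the limit was not always enough); inconclusive = no clear call, values can overlap the other calls; inactive = the rest.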

A short description of assay [1]: Her2 expression decrease, cell viability multiplex – SKBR3 breast tumor cells, AlphaScreen, ATP viability, primary screen (AID 461;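 active = Her2 level under about 52% in both replicate screens, with viability over 70% of control, limit read from the data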;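 as to Her2 level: lower value means less Her2 protein in the cells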;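 as to viability: percent of carrier control wells set as 100% viability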). The conditions noted are these: SKBR3 Her2 protein level, 18-24 h, measured here: SKBR3 viability, ATP luminescence, at 10 µM.
In assay [2] the target is Receptor tyrosine-protein kinase erbB-2 (Homo sapiens) (UniProt P04626). The description is as above. As to conditions: 18-24 h, at 10 µM, stronger effect = lower value.
Assay [3] in a line: reduced viability of SK-BR-3 breast cancer cells – cell-based, 24 h, human, pilot screen (AID 572;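 active = viability at or below 10% of carrier control in both of two separate runs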;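 also: compound exposure lasted between 18 and 24 h rather than exactly 24 h; 100% = carrier-treated control wells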). As to conditions: SK-BR-3 viability, CellTiter-Glo luminescence, at 10 µM, stronger effect = lower value.
The nature of assay [4]: HUVEC growth inhibition – cell-based, human, primary screen (AID 575;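 active = viability at or below 30% in both replicate assays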;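 also: 100% = median of untreated cell wells with 0.1% DMSO on each plate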). The conditions noted are these: HUVEC proliferation, CellTiter-Glo luminescence, 72 h; at 10 µM; stronger effect = lower value.
A short description of assay [5]: H69AR cell proliferation blockers – human, duplicate replicates, primary screen (AID 580;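 active = viability at or under a set limit in both replicates, limit being median viability minus 3 SD, cut at about 48% in these data, passing the limit was not always enough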;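 also: 100% = mean luminescence of untreated wells and 0% = no signal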). The conditions noted are these: H69AR lung tumor cells viability, ATP luminescence, 72 h; at 10 µM; stronger effect = lower value.
Assay [6] can be described thus: MRP1 drug-resistance reversers in H69AR cells – cell-based, doxorubicin co-treatment, pilot screen (AID 601;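 active = viability loss from added drug above about 55%, and viability with drug at most 40%, in both replicates, limit read from the data, passing the limit was not always enough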). The conditions noted are these: CellTiter-Glo, 72 h, at 10 µM; for differential viability (reversal): stronger effect = higher value.
Assay [7] can be described thus: yeast transport mutant growth inhibition pilot in 384-well plates, post-Golgi transport modulator project (AID 636; in the data active = inhibition above about 31%). The conditions noted are these: absorbance 615 nm, about 18 h, stronger effect = higher value.
Assay [8] is described as follows: growth suppression of yeast trafficking mutant, preliminary HTS, modulators of trafficking downstream of Golgi apparatus project, 1536-format plate, OD 615 nm (AID 637; in the data active = inhibition above about 30%). As to conditions: yeast transport mutant growth, absorbance 615 nm, 18 h; stronger effect = higher value.
Assay [9] is described as follows: S. cerevisiae growth inhibition in permissive medium (OD615), pilot counter-assay for S. cerevisiae lifespan shortening project, permissive growth control (AID 705;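 active = growth inhibition above 25% in both replicates, a cutoff set 3 SD above the mean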). The conditions noted are these: OD615, 24 h, at 10 µM, stronger effect = higher value.
Assay [10] in a line: S. cerevisiae growth inhibition in restrictive medium, OD615, pilot screen, restrictive growth control, yeast lifespan reduction project (AID 706;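 active = growth inhibition above a set limit, 3 SD over mean compound inhibition, in both replicates, cut at about 43% in these data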;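 also: modified DeaD lifespan yeast strain shifted to restrictive glucose medium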). The conditions noted are these: OD615, 48 h, at 10 µM, stronger effect = higher value.
The nature of assay [11]: doxorubicin toxicity protection in MRP-1 cells – H69AR cells, CellTiter-Glo, duplicate, MRP-1 activator project, pilot screen (AID 807;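 active = viability increase at or above a cutoff of the median across tested compounds plus 3 SD, cut at about 8.5% in these data, passing the limit was not always enough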;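 also: compound pretreatment 18-22 h then 72 h combined with doxorubicin; 0% = doxorubicin alone and 100% = vehicle without doxorubicin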). As to conditions: H69AR viability with doxorubicin, CellTiter-Glo luminescence; at 10 µM; stronger effect = higher value.
A short description of assay [12]: viability of HCT116 without oncogenic beta-catenin – human colon tumor cells, pilot screen (AID 823).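 Also: 0% = wells killed by 20 µM Hyamine and 100% = untreated DMSO cell wells.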 As to conditions: HCT116 beta-catenin knockout viability, CellTiter-Glo, 60 h; at 10 µM; stronger effect = lower value.
Assay [13] can be described thus: viability of PTEN-null HCT116 cells – cell-based, HCT116 clonal line, CellTiter-Glo, pilot screen (AID 824;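 active = viability at or below 27.92% in each of two runs, the all-compound median minus 4 SD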;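 also: 0% = 20 µM Hyamine control and 100% = vehicle cell control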). As to conditions: HCT116 PTEN-deleted viability, 60 h, at 10 µM, stronger effect = lower value.
A short description of assay [14]: RAM pathway blockade in budding yeast – dse1pr::URA3 reporter, 5-FOA selection, pilot screen (AID 869;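 active = inhibition over a set limit, the all-compound mean plus 3 SD, in both replicate runs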;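 also: 0% = DMSO wells with no growth and 100% = 10 µM 1-NA-PP1 with full growth; RAM network block rescues cells from 5-FOA so hits raise OD615 growth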). As to conditions: S. cerevisiae dse1pr::URA3 5-FOA growth, OD615, 2 d; at 10 µM; stronger effect = higher value; strain carries analog-sensitive mutant Cbk1 kinase.
Assay [15] in a line: RAM signaling pathway blockade in yeast – S. cerevisiae, Pdr1DBD-CYC8 efflux-inhibited sensitized strain, primary screen (AID 1298;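 active = RAM network inhibition above 8.4% in each of two replicates, 3 SD over the compound average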;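 also: 0% = DMSO untreated cells without growth and 100% = 10 µM 1-NA-PP1 full growth; higher means more yeast growth rescued from 5-FOA killing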). The conditions noted are these: S. cerevisiae cbk1-as DSE1-URA3 strain, 5-FOA growth OD615, 2 d; at 50 µM; stronger effect = higher value.
Setting [16] is: H69AR cells + 2 uM doxorubicin, measured here: viability with 2 uM doxorubicin, stronger effect = lower value.
Where [17] appears, read: H69AR cells, compound alone cytotoxicity.

Chain of Receptor tyrosine-protein kinase erbB-2 (Homo sapiens) (P04626 whole entry, looked up): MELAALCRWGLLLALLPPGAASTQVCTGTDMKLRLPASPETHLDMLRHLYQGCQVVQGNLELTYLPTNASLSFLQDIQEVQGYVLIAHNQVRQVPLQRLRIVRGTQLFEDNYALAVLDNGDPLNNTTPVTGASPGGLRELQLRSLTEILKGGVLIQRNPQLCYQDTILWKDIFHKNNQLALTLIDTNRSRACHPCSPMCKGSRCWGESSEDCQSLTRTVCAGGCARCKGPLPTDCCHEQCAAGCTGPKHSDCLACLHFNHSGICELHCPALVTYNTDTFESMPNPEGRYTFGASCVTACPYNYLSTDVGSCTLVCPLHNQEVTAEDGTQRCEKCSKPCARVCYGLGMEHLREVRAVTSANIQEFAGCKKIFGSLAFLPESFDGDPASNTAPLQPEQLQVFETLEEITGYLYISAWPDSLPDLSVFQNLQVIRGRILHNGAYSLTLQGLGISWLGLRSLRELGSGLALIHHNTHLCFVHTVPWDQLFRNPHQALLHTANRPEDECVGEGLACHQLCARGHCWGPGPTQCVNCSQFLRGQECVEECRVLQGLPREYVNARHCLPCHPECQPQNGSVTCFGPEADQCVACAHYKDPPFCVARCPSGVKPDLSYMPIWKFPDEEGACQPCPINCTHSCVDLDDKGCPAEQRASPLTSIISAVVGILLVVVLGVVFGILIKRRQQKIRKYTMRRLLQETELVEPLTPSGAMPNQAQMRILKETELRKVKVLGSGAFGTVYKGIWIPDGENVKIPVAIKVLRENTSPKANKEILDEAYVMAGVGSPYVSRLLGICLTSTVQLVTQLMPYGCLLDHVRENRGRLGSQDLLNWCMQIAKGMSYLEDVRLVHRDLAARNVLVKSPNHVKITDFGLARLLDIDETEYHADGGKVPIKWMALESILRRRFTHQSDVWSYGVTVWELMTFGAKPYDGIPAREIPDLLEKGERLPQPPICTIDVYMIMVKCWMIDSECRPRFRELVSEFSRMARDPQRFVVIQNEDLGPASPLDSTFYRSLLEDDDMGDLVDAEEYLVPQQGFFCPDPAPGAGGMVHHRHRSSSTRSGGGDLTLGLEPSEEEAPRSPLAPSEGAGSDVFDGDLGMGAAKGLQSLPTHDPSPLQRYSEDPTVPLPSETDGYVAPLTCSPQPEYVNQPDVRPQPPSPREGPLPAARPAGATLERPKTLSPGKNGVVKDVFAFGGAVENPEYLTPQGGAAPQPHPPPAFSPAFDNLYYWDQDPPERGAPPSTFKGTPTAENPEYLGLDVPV

On to `COc1ccc(NC(=O)C2CCCCN2S(=O)(=O)c2ccc(F)cc2)cc1` (stereo not given), for which the viability in assay [1] was 91%; in assay [3], 91% (inactive); in assay [4] it was 91.4% (inactive); in [5], 89.2% (inactive); in [6] (setting [16]), 101%; in assay [6] (setting [17]), 89.2%. Further, the results for the viability in assay [12] and in [13] were 83.5% (inactive) and 88% (inactive), respectively. Moreover, in assay [2], the Her2 level is 93% (inactive). Further, the differential viability (reversal) in [6] (H69AR cells + 2 uM doxorubicin) is -12.1% (inactive). The inhibition in assay [7] was -7.47% (inactive); in assay [8], 1% (inactive); in [14], 1.19% (inactive). Moreover, the growth inhibition is -18.5% (inactive) in assay [9] and -18.4% (inactive) in assay [10]. Besides, the viability increase in [11] was -1.3% (inactive). Besides, the RAM network inhibition in assay [15] is 5.45% (inactive).
Consider `COc1ccccc1N1CCN(C(=O)N2CCOCC2)CC1`, for which the viability in assay [1] was 107%; in assay [3], 107% (inactive); in assay [4] it was 86.9% (inactive); in [5], 73.8% (inactive); in assay [6] (setting [16]), 82.9%; in assay [6] (setting [17]) it was 73.8%. The viability in assay [12] is 95.9% (inactive); in [13], 96.8% (inactive). The Her2 level in assay [2] was 87% (inactive). The differential viability (reversal) in assay [6] (H69AR cells + 2 uM doxorubicin) is -9.12% (inactive). Further, the figures for the inhibition in assay [7], in [8] and in assay [14] were -1.95% (inactive), -5.57% (inactive) and 1.06% (inactive), respectively. Also, the growth inhibition in assay [9] is -17.3% (inactive); in [10] it was -6.65% (inactive). Moreover, the viability increase in assay [11] is -1.74% (inactive). Moreover, in assay [15], the RAM network inhibition was 0.62% (inactive).
As to `COc1ccc(-c2nnc(SCC(=O)N3CCOCC3)o2)cc1OC`, the viability in [1] was 91%; in [3], 91% (inactive); in assay [4] it was 89.4% (inactive); in assay [5] it was 96.1% (inactive); in [6] (setting [16]), 92.7%; in assay [6] (setting [17]), 96.1%. The viability is 103% (inactive) in [12] and 110% (inactive) in assay [13]. The Her2 level in assay [2] was 96% (inactive). The differential viability (reversal) in assay [6] (H69AR cells + 2 uM doxorubicin) is 3.41% (inactive). The inhibition is -1.2% (inactive) in assay [7], -6.89% (inactive) in assay [8] and 1.16% (inactive) in assay [14]. In addition, the values for the growth inhibition in [9] and in assay [10] were 1.14% (inactive) and -3.02% (inactive), respectively. In addition, the viability increase in [11] is -1.32% (inactive). For the same compound, the RAM network inhibition in assay [15] was 1.27% (inactive).
`CC(C)c1nnc(NC(=O)C2CCCCC2)s1`: the viability is 98.5% in [1]; 98.5% (inactive) in [3]; 96.5% (inactive) in [4]; 99.5% (inactive) in assay [5]; 93.8% in assay [6] (setting [16]); 99.5% in assay [6] (setting [17]). Also, the viability in assay [12] was 99.7% (inactive); in assay [13] it was 97.1% (inactive). Moreover, the Her2 level in [2] was 97% (inactive). Further, in [6] (H69AR cells + 2 uM doxorubicin), the differential viability (reversal) is 5.75% (inactive). For the same compound, the inhibition in assay [7] is -4.13% (inactive); in [8] it was 0.83% (inactive); in [14], -0.59% (inactive). Also, the results for the growth inhibition in assay [9] and in assay [10] were -3.55% (inactive) and 0.755% (inactive), respectively. Also, the viability increase in [11] was -0.65% (inactive). Further, the RAM network inhibition in [15] was -2.03% (inactive).
`O=C(c1cnc2n(c1=O)CCS2)N(C1CCCCC1)C1CCCCC1`: the viability was 87% in assay [1]; 87% (inactive) in assay [3]; 106% (inactive) in assay [4]; 102% (inactive) in assay [5]; 97.4% in assay [6] (setting [16]); 102% in [6] (setting [17]). The viability is 101% (inactive) in assay [12] and 92.3% (inactive) in assay [13]. Moreover, the Her2 level in assay [2] was 84% (inactive). For the same compound, the differential viability (reversal) in assay [6] (H69AR cells + 2 uM doxorubicin) is 5.03% (inactive). The inhibition in assay [7] is -4.53% (inactive); in [8], -1% (inactive); in assay [14], 1.71% (inactive). Moreover, the growth inhibition in assay [9] was 2.67% (inactive); in assay [10], -18.9% (inactive). Moreover, the viability increase in [11] is -2.34% (inactive). Further, the RAM network inhibition in [15] is 2.61% (inactive).
